The sample as a whole holds a higher share of hits than the screen did.
Methyltransferases – Primary Screen for Target Class Profiling of Small Molecule Inhibitors of Methyltransferases; purified enzyme, MTase-Glo SAH luminescence; stronger effect = lower value; calls only at 40 µM; 3.9% of 25,000 active; AID 1745853, 2022; call rule not given here
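Each enzyme was reacted with SAM and its substrate, with compounds tested once at 40 uM; SAH formed was read by MTase-Glo luminescence.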
Of the large screens only hits and unclear results are named; the others gave an inactive call; ! = not active in a repeat.

C[C@H](Cc1ccc(O)c(O)c1)[C@@H](C)Cc1ccc(O)c(O)c1	Methyltransferases active
CC(C)N1Cc2cc(C(=O)NC3CCN(Cc4ccccc4)CC3)sc2C1	none
COc1ccccc1OCCNC(=O)[C@]12CCCC[C@@H]1N(C)C(=O)CC2	none
COc1ccc(N(C(=O)Nc2c(C)cccc2C)c2cc(Nc3ccc(N4CCN(C)CC4)cc3)ncn2)c(OC)c1	Methyltransferases active
COc1ccc(CCNc2nc3c(S(=O)(=O)c4ccc(C)cc4)nnn3c3ccccc23)cc1OC	none
O=[S+]1([O-])NC2(CCN(Cc3ccccc3C(F)(F)F)C2)CNc2ccccc21 (stereo not drawn)	none
NS(=O)(=O)c1ccc(Nc2nc(OCC3CCCCC3)c3[nH]cnc3n2)cc1	Methyltransferases active
COc1ccc(O[C@H]2COCCN(C(=O)C3CCCC3)C2)cc1	none
O=C(O)C[C@@H]1CCN(C(=O)C2CCCC2)C[C@@H]1CCN1CCCCC1	none
COc1ccc(-c2cnc3ccc(NCc4ccc(S(N)(=O)=O)cc4)nn23)cc1OC	Methyltransferases active
CCCC(=O)NCCc1c2n(c3ccc(OC)cc13)CCCc1ccccc1-2	Methyltransferases active
Nc1ncnc2c1nc(N)n2[C@@H]1O[C@H](CO)[C@@H](O)[C@H]1O	none
COc1ccc(S(=O)(=O)NCC2Cn3cccc3C(=O)N2Cc2ccccc2)cc1 (stereo not drawn)	none
CC1CCCCN1CCNC(=O)CCCc1nnc2n3nc(-c4ccccc4)nc3c3ccccc3n12 (stereo not drawn)	none
COc1ccc(NC(=O)C2CCN(C(=O)c3ncn4c3COC(c3ccccc3)C4)CC2)cc1Cl (stereo not drawn)	none
Cc1ccc(N2C(=O)c3cc4occc4n3CC2(C)C(=O)NC2CCCCCC2)cc1C (stereo not drawn)	none
CSc1ccc(CCN2C(=O)c3cc4ccccc4n3CC2(C)C(=O)NCc2ccccc2)cc1 (stereo not drawn)	none
CC(=O)Nc1cccc(C(=O)N2CCC3(CC2)N=C(c2ccc(C)cc2)NO3)c1	none
CCCC(=O)Nc1cccc(NC(=O)c2ccccc2Br)c1	none
Cc1ccccc1Cn1nc2n(C)c(=O)c3ccc(C(=O)NC4CCCCC4)cc3n2c1=O	none
O=C(NCCc1ccccc1)c1ccc2c(=O)[nH]c3c(C(=O)NCC4CCCO4)sc(=S)n3c2c1 (stereo not drawn)	Methyltransferases active
Cc1cnc(-c2ccncc2)n1CCNC(=O)NCc1ccc(F)cc1	none
CN1C(=O)[C@H]2CN(Cc3cn[nH]c3-c3ccc(F)cc3)C[C@H]2C1=O	none
CN1C[C@@H](NC(=O)c2ccc(C#N)cc2)C[C@H]1c1nc(Cc2ccccc2)no1	none
CCC1c2ccc(C)n2CCN1C(=O)Nc1cc(C)cc(C)c1 (stereo not drawn)	none
NC(=O)CN1C(=O)[C@@H]2CN(C(=O)c3cccs3)CCN2C1=O	none
O=C(CCc1nnn2c1CN(Cc1cn[nH]c1-c1ccc(F)cc1)CC2)N1CCCC1	none
c1ccc(Nc2cc3c(cn2)NCCN(Cc2cccs2)C3)cc1	none
CC1CCC(NC(=O)CCCc2nnc3n4nc(-c5ccccc5)nc4c4ccccc4n23)CC1 (stereo not drawn)	none
CC1(C)CCC(CN2CCN(c3ccc(C(=O)NS(=O)(=O)c4ccc(NCC5CCOCC5)c([N+](=O)[O-])c4)c(Oc4cnc5[nH]ccc5c4)c3)CC2)=C(c2ccc(Cl)cc2)C1	Methyltransferases active
CC(C)Cn1c(=O)c2ccccc2n2c(SCc3ccccc3F)nnc12	none
COc1ccc(OC)c(CCNC(=O)Cn2ccc3cc(S(=O)(=O)N4CCCC4)ccc32)c1	none
COc1cc([C@@H]2c3cc4c(cc3[C@H](O)[C@@H](CO)[C@@H]2C(=O)NC(C)C)OCO4)cc(OC)c1OC	none
O=C(Nc1ccccc1)N1CCCC(C(=O)N2CCC(N3CCCC3=O)CC2)C1 (stereo not drawn)	none
CC1(C(=O)O)CCCC2(C)C3CCC4CC3(CCC12)CC4C(=O)O (stereo not drawn)	none
CC(C)N(C[C@H]1O[C@@H](n2cnc3c(N)ncnc32)[C@H](O)[C@@H]1O)C1CC(CCc2nc3ccc(C(C)(C)C)cc3[nH]2)C1 (stereo partly drawn)	Methyltransferases active
C[C@]1(C2CCCC2)Cc2cc(OCC(=O)O)c(Cl)c(Cl)c2C1=O	Methyltransferases active
CCN(Cc1nccn1C)C(=O)c1ccc(N2CCC(COC)C2)nc1 (stereo not drawn)	none
COc1ccc(-c2nnn3c2nc(N2CCC(C)CC2)c2ccccc23)cc1	none
COc1cc(OC)cc(N2C(=O)c3cc(-c4ccccc4)nn3CC2(C)C(=O)NCc2ccccc2)c1 (stereo not drawn)	none
Cn1cc(-c2cnn3c(N)c(Br)c(C4CCCNC4)nc23)cn1 (stereo not drawn)	Methyltransferases active

From PubChem
